Test results as given in PubChem BioAssay AID1159580 (chemical genetic matrix, 2015).
Among all 5,500 compounds or so, about 2,000 (36%) were called active. Inconclusive results (about 18%) are left out. No stated cut-off is given here; in the data, active means normalized growth mostly below about 0.91 (no sharp cut-off); inconclusive means no clear call, values can overlap the other calls; inactive means mostly above about 0.92. This is one part of the list.

Assay: chemical genetic growth profiling, strain panel (AID 1159580);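 further: tested at 20 µM; growth read once vehicle control cultures reached saturation at 30 °C; 1 = growth at the plate median or of vehicle wells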
Conditions: S. cerevisiae deletion strains, growth OD

Measured: normalized growth

O=c1ccc2c(O)c3ccoc3cc2o1
inactive: locus YAL021C, strain ccr4, stronger effect = lower value 0.992 | locus YAL026C, strain drs2, stronger effect = lower value 0.974 | locus YAL030W, strain snc1, stronger effect = lower value 0.989 | locus YBL061C, strain skt5, stronger effect = lower value 0.982 | locus YBR009C, strain hhf1, stronger effect = lower value 0.977 | locus YBR023C, strain chs3, stronger effect = lower value 0.987 | locus YBR171W, strain sec66, stronger effect = lower value 0.983 | locus YBR231C, strain swc5, stronger effect = lower value 0.989 | locus YBR279W, strain paf1, stronger effect = lower value 0.984 | locus YCL011C, strain gbp2, stronger effect = lower value 0.989 | locus YCL016C, strain dcc1, stronger effect = lower value 0.986 | locus YCL069W, strain vba3, stronger effect = lower value 0.98 | locus YCR088W, strain abp1, stronger effect = lower value 0.967 | locus YDL005C, strain med2, stronger effect = lower value 0.986 | locus YDL040C, strain nat1, stronger effect = lower value 0.99 | locus YDR001C, strain nth1, stronger effect = lower value 0.977 | locus YDR069C, strain doa4, stronger effect = lower value 0.986 | locus YDR137W, strain rgp1, stronger effect = lower value 1.01 | locus YDR159W, strain sac3, stronger effect = lower value 0.997 | locus YDR195W, strain ref2 0.957 | locus YDR297W, strain sur2, stronger effect = lower value 0.987 | locus YDR334W, strain swr1, stronger effect = lower value 0.947 | locus YDR335W, strain msn5, stronger effect = lower value 0.994 | locus YDR392W, strain spt3, stronger effect = lower value 0.98 | locus YEL003W, strain gim4, stronger effect = lower value 0.984 | locus YEL037C, strain rad23, stronger effect = lower value 0.984 | locus YEL061C, strain CIN8 (second series), stronger effect = lower value 0.965 | locus YER015W, strain faa2, stronger effect = lower value 0.993 | locus YER016W, strain bim1, stronger effect = lower value 0.994 | locus YER111C, strain swi4, stronger effect = lower value 0.995 | locus YER155C, strain BEM2 (second series), stronger effect = lower value 0.997 | locus YFR010W, strain ubp6, stronger effect = lower value 0.968 | locus YGL167C, strain pmr1, stronger effect = lower value 0.986 | locus YGL173C, strain kem1, stronger effect = lower value 0.992 | locus YGL227W, strain vid30, stronger effect = lower value 0.981 | locus YGL240W, strain doc1, stronger effect = lower value 0.99 | locus YGL253W, strain hxk2, stronger effect = lower value 0.997 | locus YHR013C, strain ard1, stronger effect = lower value 0.956 | locus YHR027C, strain rpn1, stronger effect = lower value 0.998 | locus YHR030C, strain SLT2, stronger effect = lower value 0.997 | locus YHR079C, strain IRE1, stronger effect = lower value 0.985 | locus YHR142W, strain chs7, stronger effect = lower value 0.975 | locus YJL092W, strain hpr5, stronger effect = lower value 0.983 | locus YJL095W, strain BCK1 (second series), stronger effect = lower value 0.972 | locus YJL095W, strain BCK1, stronger effect = lower value 0.991 | locus YJL115W, strain asf1, stronger effect = lower value 0.965 | locus YJL129C, strain trk1, stronger effect = lower value 0.978 | locus YJL154C, strain vps35, stronger effect = lower value 0.966 | locus YJL164C, strain tpk1, stronger effect = lower value 0.992 | locus YJL166W, strain qcr8, stronger effect = lower value 0.963 | locus YJL187C, strain SWE1, stronger effect = lower value 0.988 | locus YJR066W, strain TOR1, stronger effect = lower value 0.935 | locus YKL160W, strain elf1, stronger effect = lower value 0.993 | locus YKR026C, strain gcn3, stronger effect = lower value 0.986 | locus YKR091W, strain srl3, stronger effect = lower value 0.984 | locus YLL001W, strain dnm1, stronger effect = lower value 0.982 | locus YLL026W, stronger effect = lower value 0.993 | locus YLL041C, strain sdh2, stronger effect = lower value 0.981 | locus YLR027C, strain aat2, stronger effect = lower value 0.976 | locus YLR113W, strain HOG1, stronger effect = lower value 1 | locus YLR221C, strain rsa3, stronger effect = lower value 0.984 | locus YLR258W, strain gsy2, stronger effect = lower value 0.987 | locus YLR262C, strain YPT6 (second series), stronger effect = lower value 1.01 | locus YLR320W, strain mms22, stronger effect = lower value 1.01 | locus YLR342W, strain FKS1, stronger effect = lower value 0.984 | locus YLR357W, strain rsc2, stronger effect = lower value 0.975 | locus YLR370C, strain arc18, stronger effect = lower value 0.984 | locus YLR384C, strain iki3, stronger effect = lower value 0.992 | locus YML120C, strain ndi1, stronger effect = lower value 0.97 | locus YMR058W, strain fet3, stronger effect = lower value 0.98 | locus YMR125W, strain sto1, stronger effect = lower value 0.983 | locus YMR129W, stronger effect = lower value 0.976 | locus YMR205C, strain PFK2, stronger effect = lower value 0.975 | locus YMR231W, strain pep5, stronger effect = lower value 0.981 | locus YNL071W, strain lat1, stronger effect = lower value 0.979 | locus YNL183C, strain NPR1, stronger effect = lower value 0.944 | locus YNL209W, strain ssb2, stronger effect = lower value 0.975 | locus YNL248C, strain rpa49, stronger effect = lower value 0.941 | locus YNL322C, strain KRE1 (second series), stronger effect = lower value 0.984 | locus YNR049C, strain mso1, stronger effect = lower value 0.996 | locus YOR001W, strain rrp6, stronger effect = lower value 0.975 | locus YOR070C, strain gyp1, stronger effect = lower value 0.992 | locus YOR080W, strain dia2, stronger effect = lower value 0.987 | locus YOR083W, strain WHI5, stronger effect = lower value 0.989 | locus YOR106W, strain vam3, stronger effect = lower value 0.977 | locus YOR231W, strain MKK1, stronger effect = lower value 0.996 | locus YOR265W, strain rbl2, stronger effect = lower value 0.973 | locus YOR270C, strain vph1, stronger effect = lower value 0.904 | locus YOR290C, strain snf2, stronger effect = lower value 0.991 | locus YPL051W, strain arl3, stronger effect = lower value 1.01 | locus YPL078C, strain atp4, stronger effect = lower value 0.974 | locus YPL106C, strain sse1, stronger effect = lower value 0.978 | locus YPL240C, strain hsp82, stronger effect = lower value 0.983 | locus YPL256C, strain CLN2, stronger effect = lower value 0.978
